# Assay results taken from PubChem BioAssay AID488890 (Southern Research Specialized Biocontainment Screening …, 2010).
# The whole screen tested about 320,000 compounds, of which about 1,300 (0.41%) were called active. Not shown: some 3% with an inconclusive outcome. The rule behind the calls is not given here. Only a sample is shown. Results with a measured potency or affinity are listed apart.
# Test: growth inhibition of non-replicating M. tuberculosis (AID 488890);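 note: plate controls were DMSO cells for no effect and high antibiotic wells for full effect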
# Conditions: Mycobacterium tuberculosis non-replicating, at 25 µM, stronger effect = higher value
row,Structure (SMILES),inhibition [%]
1,C/C(=N\NC(=O)C(c1ccccc1)c1ccccc1)c1ccccn1,78.2
2,C/C(=N/NC(=O)CNC(=O)c1ccccn1)c1ccc([N+](=O)[O-])cc1,-2.72
3,O=S(=O)(c1ccc2nc(-c3ccccc3)[nH]c2c1)N1CCN(c2ccc(Cl)cc2)CC1,-14.5
4,C/C(=N\Nc1ncc(Cl)cc1Cl)c1ccc(OC(F)F)cc1,66.3
5,COc1ccc(/C(C)=N/Nc2ccccc2Cl)c(O)c1,9.47
6,COc1ccc([N+](=O)[O-])cc1NC(=O)c1cn(-c2ccc(Cl)cc2)c(=O)c2ccccc12,-16.7
7,N#CC1=C(N)Oc2nc[nH]c(=O)c2C1c1cccs1 (stereo not given),-24.7
8,Cc1cc(C)n2nc(N)c(N=Nc3cccc(Cl)c3)c2n1,79.2
9,Cc1cc(C)n2nc(N)c(N=Nc3ccc(Cl)cc3)c2n1,74.1
10,Cc1ccc(CC2S/C(=N/c3ccccn3)NC2=O)cc1 (stereo not given),21.2
11,O=C1N/C(=N/c2ccccn2)SC1Cc1ccccc1 (stereo not given),61.6
12,Cn1ccnc1SCC(=O)Nc1cccc(O)c1,1.05
13,CC/C(=N/Nc1ccccc1Cl)c1cnnc(-c2ccccc2)n1,5.04
14,COCCNC(=O)Cn1cc(C(=O)c2ccccc2F)c2ccccc21,6.99
15,CCC(NC(=O)c1cc(COc2cncc(Cl)c2)on1)c1ccncc1 (stereo not given),21.9
16,CCC(NC(=O)c1cc(COc2cncc(Cl)c2)on1)c1ccc(C)cc1 (stereo not given),61.6
17,COCCCN1C(=O)C(=O)/C(=C(/O)c2ccc(OC(C)C)cc2)C1c1ccc(O)c(OC)c1 (stereo not given),-2.98
18,CCc1cc2cccc(C)c2nc1SCC(=O)NNC(=O)c1ccco1,-10.6
19,C=CCn1c(O)c(C(C)=Nc2ccc(C(=O)O)cc2)c(=O)[nH]c1=O,6.37
20,C=CCn1c(O)c(C(C)=Nc2ccc(NC(C)=O)cc2)c(=O)[nH]c1=O,-9.1
21,O=S(=O)(Nc1ccc(Cl)c(Cl)c1)N1CCOCC1,-2.78
22,O=C(Nc1ccc(Cl)c(Cl)c1)C1=Cc2ccccc2OC1,58

row,Structure (SMILES),inhibition [%]
1,COc1ccc(S(=O)(=O)N2CCCCCC2)cc1NC(=O)CN1C(=O)CNC1=O,13.3
2,CCNC(=O)C(=O)NCC(c1cccs1)S(=O)(=O)c1ccc(C)cc1 (stereo not given),2.12
3,CN(C)c1cc[n+](CC(=O)Nc2ccc(Cl)cc2)cc1,9.15
4,CCc1nc2ccc(Br)cc2c(=O)n1-c1ccccc1C(F)(F)F,26.9
5,O=c1c2cc(Br)ccc2nc(-c2ccccc2)n1O,78.6
6,COc1ccccc1-c1nc2cc(Cl)ccc2c(=O)n1O,9.28
7,O=C(O)c1ccccc1-c1nc2cc(Cl)ccc2c(=O)n1O,-1.37
8,O=C(OCn1nnc2ccccc2c1=O)c1ccc(S(=O)(=O)N2CCOCC2)cc1,33.4
9,Cc1nn(-c2ccccc2)c(C)c1NC(=O)COC(=O)c1ccccc1OC(F)F,9.15
10,COc1ccc(NC(=O)C(c2ccccc2)c2ccccc2)c(OC)c1,-2.93
11,Nc1nc2nc(SCC(=O)N3CCCc4ccccc43)[nH]c2c(=O)[nH]1,0.84
12,CN(C)CCn1c2c(c(SCC(=O)Nc3ccc4c(c3)OCCO4)nc1=O)CCC2,-16.4
13,O=C(OCCN1C(=O)c2ccccc2C1=O)c1ccco1,15.3
14,O=C(CNC(=O)c1ccc(Br)o1)NC1CCCCCC1,-0.81
15,O=C(OCCCN1C(=O)c2ccccc2C1=O)c1ccco1,10.6
16,Cc1ccc(C(=O)OCC(=O)NC2CCCCC2)o1,36.7
17,O=C(COC(=O)c1ccc(Br)cc1)NC1CCCC1,46.5
18,CC1CCN(C(=O)COC(=O)c2cc(Cl)cc(Cl)c2N)CC1,78.5
19,O=C(COC(=O)c1cc([N+](=O)[O-])ccc1Cl)NC1CCCC1,73.8
20,Nc1c(Cl)cc(Cl)cc1C(=O)OCC(=O)N1CCOCC1,17.1
21,CCc1ccc(CNC(=O)CN2C(=O)COc3ccccc32)cc1,14.8
22,COc1ccc(S(=O)(=O)N2CCCC2CNC(=O)C(=O)NCc2ccc3c(c2)OCO3)cc1 (stereo not given),10.3

row,Structure (SMILES),inhibition [%]
1,COC(=O)CCC(=O)OC1(C)C(=O)C=C2C=C(C3CC3)N(C3CCCC3)C=C2C1=O (stereo not given),21.8
2,NC1=NC(=O)/C(=C/c2ccc(-c3ccc(S(N)(=O)=O)cc3)o2)S1,-4.9
3,Cc1ccc2c(C(=O)CN3CCN(C(=O)c4ccco4)CC3)c(C)[nH]c2c1,14
4,O=C(NC1CCCCC1)C(c1cccnc1)N(C(=O)c1ccc(Cl)nc1)C1CCCCC1 (stereo not given),20.7
5,O=C(NC(=S)Nc1ccc2[nH]c(=O)[nH]c2c1)c1ccccc1[N+](=O)[O-],-4.02
6,CCNC(=O)CSc1nnc(-c2ccccc2)n1-c1ccc(OCC)cc1,12
7,O=C1CSC(=Nc2cccc([N+](=O)[O-])c2)N1,17.5
8,O=C(OCC(=O)N1CCCC1)c1cc([N+](=O)[O-])ccc1Cl,67.6
9,O=C(COC(=O)c1ccc(Br)o1)NCCNC(=O)COC(=O)c1ccc(Br)o1,0.38
10,O=C(COC(=O)c1ccc([N+](=O)[O-])o1)NCCCc1ccccc1,73.4
11,O=C(OCC(=O)N1CCCC1)c1cccc(Br)c1,67.8
12,Nc1cccc(CP(=O)(c2ccccc2)c2ccccc2)c1,1.01
13,COc1cc(NC(=O)c2ccccc2-n2cnnn2)cc(OC)c1,10.3
14,COc1ccc(C2C(C(C)=O)=C(O)C(=O)N2c2ccc(Br)cc2)cc1 (stereo not given),29.9
15,COC(=O)CSc1nnc(-c2ccncc2)o1,-0.32
16,COC(=O)c1ccc(CSc2nnc(-c3ccncc3)n2Cc2ccccc2)o1,12.6
17,Cc1ccc(OCC(=O)OC(C)C(=O)NC2CCCCC2C)cc1C (stereo not given),65.7
18,Cc1c(C(=O)NCc2ccccc2CN2CCCC2)oc2ccc(F)cc12,42
19,Cc1nc(Cl)sc1C(=O)Nc1ccccc1,-6.17
20,COc1ccc(OC)c(NC(=O)c2nc3ccccc3s2)c1,-0.73
21,O=C(NCc1ccco1)c1cccnc1-c1nc2ccccc2s1,27.7
22,COc1ccc(NC(=O)Nc2nc3ccccc3s2)cc1,-4.36

row,Structure (SMILES),inhibition [%]
1,O=C(NCc1ccccc1)c1nc2ccccc2s1,79.5
2,Cc1nc(C)c(C(=O)Nc2ccccc2)s1,-13.4
3,CN(C(=O)COC(=O)CSc1cc(Cl)ccc1Cl)c1c(N)n(Cc2ccccc2)c(=O)[nH]c1=O,7.95
4,COc1ccc(CC2C(=O)OC(C)(C)OC2=O)c(Cl)c1OC,-14.3
5,CCCC1=C(C(=O)OCC)C(c2cccnc2)n2nc(C)nc2N1 (stereo not given),-11.9
6,COCCn1c(=O)c2c(nc3n2CC(C)CN3CCc2ccccc2)n(C)c1=O (stereo not given),22.9
7,Cc1[nH]c(=O)[nH]c(=O)c1S(=O)(=O)N1CCN(c2ccccc2F)CC1,-5.44
8,COc1ccc(OC)c(C(=O)c2oc3ccccc3c2NC(C)=O)c1,-5.83
9,CCOC(=O)c1sc(=S)n(-c2ccc3c(c2)OCO3)c1N,1.96
10,N/C(=N\OC(=O)c1ccccc1Cl)c1cccc([N+](=O)[O-])c1,66.7
11,N/C(=N\OC(=O)c1ccc(Cl)cc1)c1ccccn1,28.3
12,N/C(=N\OC(=O)c1ccc(Cl)cc1)c1ccc(Cl)cc1,69.9
13,N/C(=N\OC(=O)c1ccccc1Cl)c1ccccn1,-3.97
14,C=CCOC(=O)c1cn(CC)c2nc(C)ccc2c1=O,-10.5
15,CCOC(=O)C1(Cc2cccc(Cl)c2)CCCN(C(=O)c2ccoc2C)C1 (stereo not given),33.8
16,CCOC(=O)NC(CC(=O)O)c1ccc(OC)cc1 (stereo not given),-4.02
17,CCn1c(C)nc2cc(C(=O)N/N=C/c3ccc(N4CCOCC4)cc3)ccc21,33
18,c1ccc2c(c1)CC(N1CCCCC1)c1ccccc1S2 (stereo not given),72.9
19,CN1CCN(C2Cc3ccccc3Sc3ccc(Cl)cc32)CC1 (stereo not given),76.8
20,CCOC(=O)C1(Cc2ccc(OC)cc2)CCN(C(=O)c2cncs2)CC1,-27.1
21,CCOC(=O)c1ccc(NC(=O)NCc2ccncc2)cc1,15.4
22,CCc1ccc(N2C(=O)c3cc(N4CCOCC4)c([N+](=O)[O-])cc3C2=O)cc1,1.14

row,Structure (SMILES),inhibition [%]
1,O=[N+]([O-])c1ccc(CSc2nnc3ccccn23)cc1,1.79
2,CCc1ccc(NC(=O)CCCn2nc(CC)n3c(cc4occc43)c2=O)cc1,21.1
3,CSc1ccc(CCNC(=O)CCc2nnc3ccc(N4CCC5(CC4)OCCO5)nn23)cc1,11.6
4,Cc1nc2ccc([N+](=O)[O-])cc2c(=O)n1Cc1ccc(Cl)cc1,-5.97
5,COc1ccccc1-c1nc2ccc(Cl)cc2c(=O)n1O,11.4
6,Nn1c(-c2ccccc2)nc2cc(Cl)ccc2c1=O,-0.74
7,Cc1nc2ccc(Cl)cc2c(=O)n1-c1ccc([N+](=O)[O-])cc1,36.5
8,Cc1ccc(-c2nc3ccc(Cl)cc3c(=O)n2O)cc1,69.6
9,O=c1c2ccccc2nc(-c2ccc([N+](=O)[O-])cc2)n1-c1ccccc1,-1.75
10,Cc1nc2ccc([N+](=O)[O-])cc2c(=O)n1Cc1ccc(Br)cc1,-9.44
11,O=C(Nn1c(-c2ccc(Br)cc2)nc2ccccc2c1=O)c1ccc([N+](=O)[O-])cc1,20.4
12,CCCNC(=O)c1ccc(Cn2c(=S)[nH]c3c([nH]c4ccc(OC)cc43)c2=O)cc1,-43.9
13,CC1Cc2cc(S(=O)(=O)N3CCN(c4ccccc4F)CC3)ccc2N1C(=O)C1CC1 (stereo not given),31.8
14,CC1Sc2ccc(S(=O)(=O)CCC(=O)N3CCN(c4ccccc4)CC3)cc2NC1=O (stereo not given),12.1
15,COC(=O)C1=C(C)NC(=O)CC1c1cc2c(cc1Br)OCO2 (stereo not given),-0.49
16,Cc1ccccc1C(=O)N1CCN(c2ncccn2)CC1,-10.1
17,CCOC(=O)c1ccc(S(=O)(=O)NC2CC2)cc1,0.31
18,COc1ccc(COC(=O)CN2C(=O)NC3(CC(C)CC(C)(C)C3)C2=O)cc1F (stereo not given),7.47
19,CC(C)C[C@H](NC(=O)c1nc[nH]c1C(=O)NCCCCCN)C(=O)OCc1ccccc1,18.5
20,CCN(CC(=O)Nc1ccc(OC)cc1)C(=O)c1cc2c(s1)CCCCC2,12.4
21,CSc1nnc(SCC(=O)Nc2ccc3[nH]c(=O)[nH]c3c2)s1,-17
22,COc1ccccc1NC(=O)CN1C(=O)COc2ccc(S(=O)(=O)N3CCC(C)CC3)cc21,9.4
